# Compounds without any hit were thinned out: in the full panel of roughly 83,000, 20% have a hit.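 Negative percent growth values reflect cell death: -40 means 40% of the cells present at the start died, and -100 means all died.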 Unmarked numbers belong to inactive results. Calls of active or inactive are those of the source. How the source made its calls: active means growth percent below 10; inactive means the rest.
# System: NCI-H460 lung
# Test: NCI-60 one-dose screen, 48 h (100 = growth as untreated, 0 = no growth, -100 = all killed)
# Conditions: 10 µM unless noted
row,SMILES,growth
1,COc1cc(NCCCN=C(N)N)c2ncccc2c1,96.4%
2,ClCCN(CCCl)c1nc(Cl)c(C2CC(c3ccccc3)=NN2c2cc(Cl)cc(Cl)c2)s1 (stereo not given),99.3%
3,CCCCCCCC(=O)OCC(=O)[C@]1(O)Cc2c(O)c3c(c(O)c2[C@@H](OC2CC(N)C(O)C(C)O2)C1)C(=O)c1c(OC)cccc1C3=O (stereo not given in full),-92.9% (active)
4,COC[C@@H]1C[C@@]2(C)[C@@H](CC[C@@H]3[C@@H]2CC[C@@]2(C)[C@H]3CC[C@]2(C)O)CC1=O,101%
5,C[C@]12CC[C@@H]3c4ccc(Oc5nc(N6CC6)nc(N6CC6)n5)cc4CC[C@H]3[C@@H]1CCC2=O,-33.8% (active)
6,O=C1OCC2=C1C(c1ccccc1)c1cc3c(cc1N2)OCO3 (stereo not given),5.45% (active)
7,CCC1(C)CC(CCNCc2ccccc2O)(c2ccc(C)cc2)CCO1 (stereo not given),102%
8,ClCCN(CCCl)Cc1ccc(Nc2ccnc3cc(Cl)ccc23)cc1,2.98% (active)
9,c1ccc(Nc2nc(-c3ccccc3)c[se]2)cc1,100%
10,CCN(CC)CCOC(=O)C(OC(C)C)(c1ccccc1)c1ccccc1,100%
11,CCCc1cc(O)c2c3c(c(=O)oc2c1)CN(C)CC3,11.9%
12,ClCCN(CCCl)c1ccc(/C=N/Nc2ncnc3nc[nH]c23)cc1,39.1%
13,CCC1(C(C)C)C(=O)NC(=S)NC1=O,102%
14,CC(C)(N)Cc1ccccc1,111%
15,CC1(C)N=C(N)N=C(N)N1c1cccc(CCCCc2ccc(Cl)c(S(=O)(=O)F)c2)c1,21.4%
